Rows were chosen to be rich in hits. Some 19% of all compounds tested hit in one or more screens of this group.
Giardia kill: Giardia lamblia killing; activity change, % at 7.66 µM, hits read low; Giardia lamblia trophozoite viability; 340,000 tested, 0.15% active; AID 540267; in the data active = activity change below about -80%; inconclusive = between about -30% and that limit;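 also: parasites exposed to compound for two days anaerobically before the ATP read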
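Trophozoite viability was measured as ATP-dependent luminescence, read 15-30 min after reagent addition. Before that, parasites at 100 cells/well were exposed to compounds for 48 h, anaerobically, at 37 deg C.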
IL-1B inflam inh: blocks inflammasome-driven IL-1 beta release. AID 743279. 360,000 tested, 4.7% active. THP-1 LPS/ATP IL-1B secretion, AlphaLISA, 16 h; stronger effect = lower value. activity change, % at 57.5 µM; in the data active = activity change below about -50%; inconclusive = mostly about -30% to -49%
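THP-1 cells pretreated 1 hr with compounds (up to 57.5 uM final), then stimulated with LPS (250 ng/mL final) plus ATP (1.25 mM final); secreted IL-1B measured by AlphaLISA after 16 hr, decreased signal indicating inhibition.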
TDP1 cell CPT: growth inhibition of DT40 Tdp1-/-;hTDP1 cells with camptothecin (screen for TDP1 inhibitors); chicken DT40 Tdp1-/-;hTDP1 cells + 20 nM CPT, ATP luminescence, 48 h; Potency, µM (series often up to 46.2 µM), inactives show top-dose activity change, negative = growth inhibition, usual class: inhibitors; 420,000 tested, 12% active; AID 686979; also: potency is read from the fitted curve at half-maximal effect; nearly all actives have a fitted effect of over 55% in size
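Chicken DT40 Tdp1-/- cells stably complemented with human TDP1 were seeded at 400 cells/well in medium containing 20 nM camptothecin, exposed to pin-transferred compounds, and grown at 37 °C for at least 48 hr. Viability was read as ATP luminescence.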
DT40 TDP1 no CPT: qHTS for Inhibitors of human tyrosyl-DNA phosphodiesterase 1 (TDP1): qHTS in cells in absence of CPT. Potency, µM (series often up to 46.2 µM), without a hit: at the highest dose activity change, negative = growth inhibition, hits mostly inhibitors. DT40 Tdp1-/- hTDP1 cells, no CPT, ATP luminescence, 48 h. 420,000 tested, 15% active; also: potency is read from the fitted curve at half-maximal effect; nearly all actives have a fitted effect of over 55% in size
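Chicken DT40 Tdp1-/- cells stably complemented with human TDP1 were seeded at 400 cells/well with DMSO in place of 20 nM camptothecin. After compound pinning, cells grew at least 48 hr at 37 °C; viability read by CellTiter-Glo luminescence.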
TDP1 block: TDP1 (human) enzyme inhibition. Q9NUW8. Potency, µM (top dose mostly 130 µM), for inactives: at the highest dose activity change, negative = inhibition, most hits filed as inhibitors. recombinant TDP1, AlphaScreen DNA substrate cleavage. 350,000 tested, 0.28% active; also: potency is read from the fitted curve at half-maximal effect; nearly all actives have a fitted effect of over 40% in size
Target sequence (Q9NUW8 whole entry, looked up): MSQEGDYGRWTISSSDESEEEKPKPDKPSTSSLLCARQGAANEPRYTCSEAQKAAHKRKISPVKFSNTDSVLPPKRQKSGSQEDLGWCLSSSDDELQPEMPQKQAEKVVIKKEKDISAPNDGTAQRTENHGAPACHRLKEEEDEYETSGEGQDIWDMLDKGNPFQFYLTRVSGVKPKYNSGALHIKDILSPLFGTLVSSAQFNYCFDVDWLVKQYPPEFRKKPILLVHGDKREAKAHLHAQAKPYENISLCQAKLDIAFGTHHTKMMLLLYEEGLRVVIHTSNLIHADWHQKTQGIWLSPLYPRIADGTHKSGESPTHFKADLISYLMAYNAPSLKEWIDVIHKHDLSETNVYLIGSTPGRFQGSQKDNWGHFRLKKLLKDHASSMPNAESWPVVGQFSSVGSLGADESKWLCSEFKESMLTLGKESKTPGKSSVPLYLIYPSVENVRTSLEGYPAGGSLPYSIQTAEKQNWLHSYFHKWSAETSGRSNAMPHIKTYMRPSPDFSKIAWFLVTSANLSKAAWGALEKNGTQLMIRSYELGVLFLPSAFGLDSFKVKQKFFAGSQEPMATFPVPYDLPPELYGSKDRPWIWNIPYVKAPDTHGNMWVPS
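Tdp1 1 nM final; 15 min RT w/ cpd; substrate 15 nM, 5 min; beads 10 ug/ml, 10 min; AlphaScreen read. Neg ctrl: no enzyme.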
ELG1 DNA repair: inhibitors of ELG1-dependent DNA repair in HEK293T cells; 330,000 tested, 2.3% active; HEK293T ELG1-luciferase reporter, luminescence, 16 h; DNA damage induced by 5-fluorouridine; Potency, µM (doses to about 46.1 µM), without a hit: at the top dose activity change, negative = inhibition, hits mostly inhibitors; also: potency is read from the fitted curve at half-maximal effect; nearly all actives have a fitted effect of over 55% in size
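Step one: seed 2,000 cells per well. Step two: pin-transfer compound or DMSO alongside 5-fluorouridine. Step three: incubate 16 hr, 37 °C, 5% CO2. Step four: add ONE-Glo, wait 30 min, read luminescence.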
The depositor's hits bear a star; [ ] = another dose, or the depositor's remark. Unless noted, calls follow the shape of the dose curve; as a rule, active = well fitted curve in the direction sought with a large enough effect; inconclusive = small, poorly fitted or top-dose-only effect, or another doubt; inactive = no such curve, though single readings can be large; an effect the other way counts as inactive or inconclusive. % is scaled to controls: 0 for no effect and ±100 for the full control effect.

Cc1cc(C)c(NC(=O)CO/N=C2\CCCc3nonc32)c(C)c1 was read as Giardia kill -9.2, IL-1B inflam inh 17.3, TDP1 cell CPT 0.9%, DT40 TDP1 no CPT -12.6%, TDP1 block -2.6% and ELG1 DNA repair 1.1%.
`C=CCn1c(C)cc(C(=O)CSc2nc3ccccc3[nH]2)c1C` gave Giardia kill -3.4, IL-1B inflam inh -65.4*, TDP1 cell CPT 20.6µM*, DT40 TDP1 no CPT 9.2µM*, TDP1 block 9.3% and ELG1 DNA repair inconclusive.
For CCN(CC)C(=O)c1ccc(Nc2nnc(-c3ccc(C)c(S(=O)(=O)NC)c3)c3ccccc23)cc1 the results were TDP1 cell CPT 25.9µM*, DT40 TDP1 no CPT 20.6µM* and TDP1 block -9.3%[12.3 µM].
CCC(CC)C(=O)Nc1cc(-c2cn3cccnc3n2)ccc1OC was read as TDP1 cell CPT -5.0%, DT40 TDP1 no CPT -21.5% and TDP1 block 0.0%.
Screening COc1ccccc1-c1nnc(SCC(=O)Nc2cccnc2Cl)n1C returned Giardia kill -0.5, IL-1B inflam inh 9.0, TDP1 cell CPT -13.2%, DT40 TDP1 no CPT -15.4%, TDP1 block 0.3% and ELG1 DNA repair -2.0%.
Cc1cc(NC(c2cccnc2)c2ccc3cccnc3c2O)no1 (centres undefined) was read as Giardia kill -1.8, IL-1B inflam inh 143.4, TDP1 cell CPT 3.26µM*, DT40 TDP1 no CPT 3.66µM*, TDP1 block 7.3% and ELG1 DNA repair inconclusive.
`Cc1ccnc(SCC(=O)N2CCc3ccccc32)n1` gave Giardia kill -0.1, IL-1B inflam inh -4.9, TDP1 cell CPT -10.5%, DT40 TDP1 no CPT -12.1% and ELG1 DNA repair inconclusive.
For COc1cccc(OCCSc2nc3ccccc3n2CC(=O)N2CCOCC2)c1 the results were TDP1 cell CPT -27.8%, DT40 TDP1 no CPT 1.5% and TDP1 block 5.7%.
Screening CCOc1ccc(S(=O)(=O)N2CCCC(C(=O)N3CCOCC3)C2)cc1 (centres undefined) returned Giardia kill -18.1, IL-1B inflam inh 15.6, TDP1 cell CPT -0.4%, DT40 TDP1 no CPT -24.7%, TDP1 block 7.1% and ELG1 DNA repair -5.4%.
`CCn1cc(S(=O)(=O)c2ccc(OC)cc2)c(=O)c2cc(OC)ccc21` gave Giardia kill 5.5, IL-1B inflam inh -8.9, TDP1 cell CPT -2.6%, DT40 TDP1 no CPT 7.2%, TDP1 block 4.3% and ELG1 DNA repair 10.7%.
`COC(=O)[C@@]12C[C@@H](CC(=O)NCc3cccc4ccccc34)C(=O)N(Cc3ccco3)C1=CCC(C)(C)C2` gave IL-1B inflam inh -71.3*, TDP1 cell CPT 20.6µM* and DT40 TDP1 no CPT inconclusive.
N#Cc1cn(-c2ccccc2)nc1C(=O)c1ccccc1 was read as Giardia kill 23.3, IL-1B inflam inh -3.1, TDP1 cell CPT inconclusive, DT40 TDP1 no CPT 11.6µM*, TDP1 block 3.9% and ELG1 DNA repair 2.9%.
For O=C1Nc2ccccc2Oc2cc([N+](=O)[O-])cc(Oc3ccccc3)c21 the results were Giardia kill -8.4, IL-1B inflam inh 8.0, TDP1 cell CPT inconclusive, DT40 TDP1 no CPT inconclusive, TDP1 block 2.6% and ELG1 DNA repair -27.7%.
Screening CNc1c(Cl)cc(/C=C2\C=Cc3ccccc32)cc1Cl returned TDP1 cell CPT -23.7% and DT40 TDP1 no CPT -12.1%.
CC(C)(C)N1C(=O)[C@H]2[C@@H](c3ccc(Br)cc3)N3C(=O)N(c4cccc(Br)c4)C(=O)[C@@]3(Cc3ccccc3)[C@H]2C1=O was read as Giardia kill 0.3, IL-1B inflam inh -8.2, TDP1 cell CPT inconclusive, DT40 TDP1 no CPT 8.2µM* and ELG1 DNA repair 35.8%.
For COCCNC(=O)c1onc(CSc2ccccc2)c1C(=O)NCCOC the results were Giardia kill -0.7, IL-1B inflam inh 1.8, TDP1 cell CPT -7.7%, DT40 TDP1 no CPT -1.2%, TDP1 block -2.3% and ELG1 DNA repair inconclusive.
`O=C(/C=C/c1ccc(Br)cc1)c1ccc(NC2=NCCCS2)cc1` gave Giardia kill -17.5, IL-1B inflam inh -65.0*, TDP1 cell CPT 9.2µM*, DT40 TDP1 no CPT inconclusive, TDP1 block -6.7% and ELG1 DNA repair inconclusive.
`Cc1cc(Cl)ccc1OCCCC(=O)Nc1cc(S(=O)(=O)N2CCOCC2)ccc1N1CCOCC1` gave Giardia kill -18.3, IL-1B inflam inh -27.0, TDP1 cell CPT inconclusive and DT40 TDP1 no CPT 16.4µM*.
For COc1cccc(N2[C@@H](CC(C)=O)c3ccc(/C=C/C(C)=O)cc3S2(=O)=O)c1 the results were Giardia kill 16.1, IL-1B inflam inh -99.8*, TDP1 cell CPT 5.17µM* and DT40 TDP1 no CPT 5.17µM*.
COc1ccc(OC)c(NC(=O)c2c(NCc3ccc(OC)c(OC)c3)sc3c2CCC3)c1 was read as TDP1 cell CPT 14.6µM*, DT40 TDP1 no CPT 16.4µM* and TDP1 block 4.7%.
Screening CN(c1ccccc1)S(=O)(=O)c1cccc(NC(=O)c2nn(C)c(=O)c3ccccc23)c1 returned Giardia kill -10.9, IL-1B inflam inh 9.4, TDP1 cell CPT inconclusive, DT40 TDP1 no CPT inconclusive, TDP1 block 2.3%[56.1 µM] and ELG1 DNA repair 18.3µM*.
`CCOc1ccc(CCNC(=O)CCNS(=O)(=O)c2ccc3c(c2)CCN3C(C)=O)cc1OCC` gave Giardia kill -5.1, IL-1B inflam inh 48.8, TDP1 cell CPT -26.7%, DT40 TDP1 no CPT -25.3%, TDP1 block 2.1% and ELG1 DNA repair -10.5%.
Screening CCOC(=O)N1CCC(Nc2c(N3CCN(c4cccc(C(F)(F)F)c4)CC3)c(=O)c2=O)CC1 returned Giardia kill 19.7, IL-1B inflam inh -21.0, TDP1 cell CPT 23.1µM*, DT40 TDP1 no CPT inconclusive, TDP1 block 2.8% and ELG1 DNA repair 18.4µM*.
Screening COc1ccc(NC(=O)CN(C)C(=O)c2cc3c(cc2Cl)N2CCCCCC2=NS3(=O)=O)cc1 returned Giardia kill 12.0, IL-1B inflam inh 5.6, TDP1 cell CPT 0.9%, DT40 TDP1 no CPT -1.4% and ELG1 DNA repair 2.4%.
`CC1(C(=O)NCc2cccc3ccccc23)CCN1CCc1ccccc1` (centres undefined) gave IL-1B inflam inh 9.0, TDP1 cell CPT inconclusive and DT40 TDP1 no CPT 18.4µM*.
`Cc1cc(N2C(=O)[C@@H]3[C@H](C2=O)[C@@H]2C[C@H]3C(Br)C2Br)no1` (some centres undefined) gave Giardia kill 2.5, IL-1B inflam inh 18.9, TDP1 cell CPT 2.5%, DT40 TDP1 no CPT -9.3%, TDP1 block 2.6% and ELG1 DNA repair -3.6%.
